In ChEMBL document CHEMBL1961873, “Compounds: GSK PKIS; Assays: Nanosyn kinase panel” (2012):

Tests used:
[1] = biological target: T1, Inhibitor of nuclear factor kappa-B kinase subunit epsilon (Homo sapiens) (UniProt Q14164); conditions: at 1 µM;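 note: reported values are averaged percent inhibition figures against human IKKε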
T1 sequence (whole entry): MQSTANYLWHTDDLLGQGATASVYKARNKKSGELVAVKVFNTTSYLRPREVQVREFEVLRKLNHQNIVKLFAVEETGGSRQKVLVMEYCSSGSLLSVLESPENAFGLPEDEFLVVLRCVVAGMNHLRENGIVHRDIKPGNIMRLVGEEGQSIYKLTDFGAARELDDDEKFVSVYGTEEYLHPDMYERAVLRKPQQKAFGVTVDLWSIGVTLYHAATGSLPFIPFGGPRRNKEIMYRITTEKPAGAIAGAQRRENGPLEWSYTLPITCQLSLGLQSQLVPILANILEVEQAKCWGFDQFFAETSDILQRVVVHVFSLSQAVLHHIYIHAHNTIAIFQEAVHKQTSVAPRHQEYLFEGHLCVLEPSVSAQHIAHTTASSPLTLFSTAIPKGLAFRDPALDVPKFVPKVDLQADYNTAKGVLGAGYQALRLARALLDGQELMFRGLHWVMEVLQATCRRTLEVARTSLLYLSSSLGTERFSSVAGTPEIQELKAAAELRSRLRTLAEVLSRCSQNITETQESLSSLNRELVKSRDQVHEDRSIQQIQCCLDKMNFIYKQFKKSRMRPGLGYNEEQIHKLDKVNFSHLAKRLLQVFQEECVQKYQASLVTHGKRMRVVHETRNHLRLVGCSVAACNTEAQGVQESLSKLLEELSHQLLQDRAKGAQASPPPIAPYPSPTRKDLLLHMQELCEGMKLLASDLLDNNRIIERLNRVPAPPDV

[2] = biological target: T2, Serine/threonine-protein kinase Nek1 (Homo sapiens) (UniProt Q96PY6); conditions: at 0.1 µM
T2 sequence (whole entry): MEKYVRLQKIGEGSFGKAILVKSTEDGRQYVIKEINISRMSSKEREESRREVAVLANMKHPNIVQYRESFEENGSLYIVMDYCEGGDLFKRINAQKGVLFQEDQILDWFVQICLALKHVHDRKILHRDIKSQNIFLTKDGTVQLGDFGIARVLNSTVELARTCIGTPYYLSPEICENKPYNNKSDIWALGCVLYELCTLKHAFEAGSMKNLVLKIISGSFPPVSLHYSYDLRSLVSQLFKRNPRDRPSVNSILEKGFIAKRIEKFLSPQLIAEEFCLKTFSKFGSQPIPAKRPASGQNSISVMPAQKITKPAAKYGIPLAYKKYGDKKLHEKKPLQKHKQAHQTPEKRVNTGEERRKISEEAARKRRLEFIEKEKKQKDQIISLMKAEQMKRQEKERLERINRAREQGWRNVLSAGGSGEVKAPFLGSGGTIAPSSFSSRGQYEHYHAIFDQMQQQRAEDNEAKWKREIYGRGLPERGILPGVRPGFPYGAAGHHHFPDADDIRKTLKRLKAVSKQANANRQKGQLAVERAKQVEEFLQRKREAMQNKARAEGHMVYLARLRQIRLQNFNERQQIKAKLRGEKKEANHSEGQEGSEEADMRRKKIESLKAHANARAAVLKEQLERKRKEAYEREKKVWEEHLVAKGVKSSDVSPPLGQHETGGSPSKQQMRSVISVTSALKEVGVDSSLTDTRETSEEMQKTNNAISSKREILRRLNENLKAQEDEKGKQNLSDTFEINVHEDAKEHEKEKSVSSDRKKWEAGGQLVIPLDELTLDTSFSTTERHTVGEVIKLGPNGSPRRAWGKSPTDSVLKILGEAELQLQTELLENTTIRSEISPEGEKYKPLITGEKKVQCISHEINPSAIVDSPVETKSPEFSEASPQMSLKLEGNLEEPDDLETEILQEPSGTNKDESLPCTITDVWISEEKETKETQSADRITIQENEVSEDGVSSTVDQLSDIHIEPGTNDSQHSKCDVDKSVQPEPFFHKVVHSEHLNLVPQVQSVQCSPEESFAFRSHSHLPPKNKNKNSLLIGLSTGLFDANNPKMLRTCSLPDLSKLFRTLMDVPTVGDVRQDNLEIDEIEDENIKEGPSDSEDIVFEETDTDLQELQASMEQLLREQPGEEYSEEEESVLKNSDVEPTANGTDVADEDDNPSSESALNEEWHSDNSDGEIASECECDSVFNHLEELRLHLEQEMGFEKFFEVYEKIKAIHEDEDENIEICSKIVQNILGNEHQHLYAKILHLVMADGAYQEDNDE

[3] = biological target: T2, Serine/threonine-protein kinase Nek1 (Homo sapiens); conditions: at 1 µM
[4] = biological target: T3, Serine/threonine-protein kinase Nek2 (Homo sapiens) (UniProt P51955); conditions: at 0.1 µM
T3 sequence (whole entry): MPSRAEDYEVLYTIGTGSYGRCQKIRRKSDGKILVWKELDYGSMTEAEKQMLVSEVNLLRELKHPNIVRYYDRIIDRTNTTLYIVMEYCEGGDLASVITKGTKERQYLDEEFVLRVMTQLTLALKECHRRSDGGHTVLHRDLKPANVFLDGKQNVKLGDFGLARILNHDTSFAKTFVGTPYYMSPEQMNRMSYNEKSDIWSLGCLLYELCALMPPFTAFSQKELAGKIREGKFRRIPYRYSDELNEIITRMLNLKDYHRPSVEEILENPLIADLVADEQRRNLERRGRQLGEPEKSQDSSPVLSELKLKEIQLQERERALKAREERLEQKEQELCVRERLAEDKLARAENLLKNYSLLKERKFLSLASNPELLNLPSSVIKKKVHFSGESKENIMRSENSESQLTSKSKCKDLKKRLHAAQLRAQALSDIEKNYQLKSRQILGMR

[5] = biological target: T3, Serine/threonine-protein kinase Nek2 (Homo sapiens); conditions: at 1 µM
[6] = biological target: Serine/threonine-protein kinase Nek6 (Homo sapiens) (UniProt Q9HC98); conditions: at 0.1 µM
[7] = biological target: Serine/threonine-protein kinase Nek6 (Homo sapiens) (UniProt Q9HC98); conditions: at 1 µM
[8] = biological target: Serine/threonine-protein kinase Nek7 (Homo sapiens) (UniProt Q8TDX7); conditions: at 0.1 µM
[9] = biological target: Serine/threonine-protein kinase Nek7 (Homo sapiens) (UniProt Q8TDX7); conditions: at 1 µM
[10] = biological target: T4, Serine/threonine-protein kinase Nek9 (Homo sapiens) (UniProt Q8TD19); conditions: at 0.1 µM
T4 sequence (whole entry): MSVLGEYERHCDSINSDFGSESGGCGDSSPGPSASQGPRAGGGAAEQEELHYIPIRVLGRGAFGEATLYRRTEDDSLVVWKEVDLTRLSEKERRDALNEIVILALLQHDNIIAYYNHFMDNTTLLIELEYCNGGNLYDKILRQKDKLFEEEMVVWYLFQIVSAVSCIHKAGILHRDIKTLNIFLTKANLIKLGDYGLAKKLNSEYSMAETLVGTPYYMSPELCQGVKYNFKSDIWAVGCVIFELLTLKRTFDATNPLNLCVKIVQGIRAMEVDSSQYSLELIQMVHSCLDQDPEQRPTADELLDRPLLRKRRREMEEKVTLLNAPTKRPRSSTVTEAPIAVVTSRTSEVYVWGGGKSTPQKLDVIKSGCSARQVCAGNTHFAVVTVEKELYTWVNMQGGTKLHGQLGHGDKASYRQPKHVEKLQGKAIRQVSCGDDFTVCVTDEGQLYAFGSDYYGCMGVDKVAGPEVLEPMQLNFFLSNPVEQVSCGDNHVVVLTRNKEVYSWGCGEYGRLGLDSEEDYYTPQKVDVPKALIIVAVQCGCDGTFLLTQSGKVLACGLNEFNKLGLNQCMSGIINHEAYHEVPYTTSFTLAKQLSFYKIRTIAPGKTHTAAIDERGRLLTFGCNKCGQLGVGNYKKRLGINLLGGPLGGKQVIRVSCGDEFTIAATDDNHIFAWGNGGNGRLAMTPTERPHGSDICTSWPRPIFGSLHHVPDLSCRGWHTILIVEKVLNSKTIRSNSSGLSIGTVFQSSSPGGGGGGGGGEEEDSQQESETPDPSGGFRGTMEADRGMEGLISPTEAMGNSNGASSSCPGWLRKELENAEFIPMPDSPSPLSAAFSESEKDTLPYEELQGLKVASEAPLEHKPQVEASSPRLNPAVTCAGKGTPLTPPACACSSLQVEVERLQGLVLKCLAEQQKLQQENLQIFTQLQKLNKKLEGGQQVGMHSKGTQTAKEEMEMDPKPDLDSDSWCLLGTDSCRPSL

[11] = biological target: T4, Serine/threonine-protein kinase Nek9 (Homo sapiens); conditions: at 1 µM
[12] = biological target: Serine/threonine-protein kinase PLK1 (Homo sapiens) (UniProt P53350); conditions: at 0.1 µM
[13] = biological target: Serine/threonine-protein kinase PLK1 (Homo sapiens) (UniProt P53350); conditions: at 1 µM
[14] = biological target: T5, Dual specificity protein kinase TTK (Homo sapiens) (UniProt P33981); conditions: at 0.1 µM
T5 sequence (whole entry): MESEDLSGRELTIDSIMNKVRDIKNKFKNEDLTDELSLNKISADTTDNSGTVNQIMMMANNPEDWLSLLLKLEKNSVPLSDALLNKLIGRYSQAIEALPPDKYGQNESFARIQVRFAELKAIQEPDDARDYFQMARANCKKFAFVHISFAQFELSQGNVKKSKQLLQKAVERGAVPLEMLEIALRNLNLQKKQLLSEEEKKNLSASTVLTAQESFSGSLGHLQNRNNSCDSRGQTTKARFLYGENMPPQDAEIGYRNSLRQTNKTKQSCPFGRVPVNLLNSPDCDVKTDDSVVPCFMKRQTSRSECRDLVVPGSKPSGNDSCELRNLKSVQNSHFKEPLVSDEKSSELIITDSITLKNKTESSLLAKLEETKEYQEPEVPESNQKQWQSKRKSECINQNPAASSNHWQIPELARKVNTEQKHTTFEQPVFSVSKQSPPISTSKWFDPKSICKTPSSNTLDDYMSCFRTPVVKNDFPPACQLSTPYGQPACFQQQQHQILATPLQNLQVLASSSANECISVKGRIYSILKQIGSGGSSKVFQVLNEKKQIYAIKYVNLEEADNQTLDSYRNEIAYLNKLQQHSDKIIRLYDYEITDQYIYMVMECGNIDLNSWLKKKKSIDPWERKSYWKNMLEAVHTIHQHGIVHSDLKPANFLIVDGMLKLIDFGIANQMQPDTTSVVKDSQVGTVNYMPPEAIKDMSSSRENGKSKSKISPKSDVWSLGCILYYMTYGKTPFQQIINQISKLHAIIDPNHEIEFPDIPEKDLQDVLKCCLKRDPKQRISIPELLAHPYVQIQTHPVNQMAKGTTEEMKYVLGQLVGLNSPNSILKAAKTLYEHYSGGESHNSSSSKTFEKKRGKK

[15] = tested on: T6, Receptor-type tyrosine-protein kinase FLT3 (Homo sapiens), P36888 [D835Y]; conditions: at 1 µM
T6 sequence (whole entry): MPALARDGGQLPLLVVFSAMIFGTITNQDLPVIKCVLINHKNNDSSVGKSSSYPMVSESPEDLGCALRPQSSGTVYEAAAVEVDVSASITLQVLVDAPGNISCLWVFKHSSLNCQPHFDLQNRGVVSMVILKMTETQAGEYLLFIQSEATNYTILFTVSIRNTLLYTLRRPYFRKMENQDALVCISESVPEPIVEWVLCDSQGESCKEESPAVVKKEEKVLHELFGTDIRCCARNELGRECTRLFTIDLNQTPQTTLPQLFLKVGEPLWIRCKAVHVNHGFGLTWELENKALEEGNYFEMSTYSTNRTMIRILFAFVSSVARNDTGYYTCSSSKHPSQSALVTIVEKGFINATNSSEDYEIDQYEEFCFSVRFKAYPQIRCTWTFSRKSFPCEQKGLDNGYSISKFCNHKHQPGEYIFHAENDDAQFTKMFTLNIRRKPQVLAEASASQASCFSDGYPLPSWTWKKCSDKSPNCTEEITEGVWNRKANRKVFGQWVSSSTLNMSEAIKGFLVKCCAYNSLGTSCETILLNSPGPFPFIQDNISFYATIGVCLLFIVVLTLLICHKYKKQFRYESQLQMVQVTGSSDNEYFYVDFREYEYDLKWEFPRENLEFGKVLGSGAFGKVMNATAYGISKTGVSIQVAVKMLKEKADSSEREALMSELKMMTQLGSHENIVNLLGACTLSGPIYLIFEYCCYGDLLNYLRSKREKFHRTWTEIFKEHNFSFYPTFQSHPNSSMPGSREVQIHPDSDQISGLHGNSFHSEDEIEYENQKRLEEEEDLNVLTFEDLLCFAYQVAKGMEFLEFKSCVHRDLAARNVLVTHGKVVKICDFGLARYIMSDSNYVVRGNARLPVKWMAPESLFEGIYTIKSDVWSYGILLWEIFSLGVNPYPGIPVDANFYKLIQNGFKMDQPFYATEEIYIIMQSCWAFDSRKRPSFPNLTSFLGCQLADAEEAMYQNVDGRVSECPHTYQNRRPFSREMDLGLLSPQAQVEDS

[16] = biological target: Vascular endothelial growth factor receptor 3 (Homo sapiens) (UniProt P35916); conditions: at 0.1 µM
[17] = biological target: Vascular endothelial growth factor receptor 3 (Homo sapiens) (UniProt P35916); conditions: at 1 µM
[18] = biological target: Macrophage colony-stimulating factor 1 receptor (Homo sapiens) (UniProt P07333); conditions: at 0.1 µM
[19] = biological target: Macrophage colony-stimulating factor 1 receptor (Homo sapiens) (UniProt P07333); conditions: at 1 µM
[20] = biological target: Tyrosine-protein kinase Fyn (Homo sapiens) (UniProt P06241); conditions: at 0.1 µM
Chain of Tyrosine-protein kinase Fyn (Homo sapiens) (P06241 2-537 limits assumed): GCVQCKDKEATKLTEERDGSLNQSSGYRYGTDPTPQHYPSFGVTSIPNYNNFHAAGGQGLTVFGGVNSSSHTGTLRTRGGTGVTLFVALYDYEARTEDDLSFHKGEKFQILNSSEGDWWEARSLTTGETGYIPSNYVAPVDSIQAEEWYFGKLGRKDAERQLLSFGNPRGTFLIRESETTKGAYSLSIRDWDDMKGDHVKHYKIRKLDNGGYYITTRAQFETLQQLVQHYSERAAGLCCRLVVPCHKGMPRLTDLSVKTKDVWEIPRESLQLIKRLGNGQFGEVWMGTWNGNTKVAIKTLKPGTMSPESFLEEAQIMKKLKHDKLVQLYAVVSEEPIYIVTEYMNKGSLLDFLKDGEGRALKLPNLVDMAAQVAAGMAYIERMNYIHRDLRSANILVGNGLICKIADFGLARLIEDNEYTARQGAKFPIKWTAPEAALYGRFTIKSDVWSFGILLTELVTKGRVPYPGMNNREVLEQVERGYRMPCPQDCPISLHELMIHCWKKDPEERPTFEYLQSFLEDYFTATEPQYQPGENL

Chain of Serine/threonine-protein kinase Nek7 (Homo sapiens) (Q8TDX7 whole entry, looked up): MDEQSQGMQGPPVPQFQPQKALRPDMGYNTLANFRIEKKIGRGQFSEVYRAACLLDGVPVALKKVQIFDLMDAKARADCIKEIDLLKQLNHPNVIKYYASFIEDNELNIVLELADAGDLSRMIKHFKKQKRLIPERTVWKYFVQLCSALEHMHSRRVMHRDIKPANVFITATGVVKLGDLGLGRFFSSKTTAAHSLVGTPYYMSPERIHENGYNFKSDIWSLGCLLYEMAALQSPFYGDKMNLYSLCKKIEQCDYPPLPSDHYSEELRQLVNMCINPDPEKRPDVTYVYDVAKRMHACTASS
Chain of Macrophage colony-stimulating factor 1 receptor (Homo sapiens) (P07333 whole entry): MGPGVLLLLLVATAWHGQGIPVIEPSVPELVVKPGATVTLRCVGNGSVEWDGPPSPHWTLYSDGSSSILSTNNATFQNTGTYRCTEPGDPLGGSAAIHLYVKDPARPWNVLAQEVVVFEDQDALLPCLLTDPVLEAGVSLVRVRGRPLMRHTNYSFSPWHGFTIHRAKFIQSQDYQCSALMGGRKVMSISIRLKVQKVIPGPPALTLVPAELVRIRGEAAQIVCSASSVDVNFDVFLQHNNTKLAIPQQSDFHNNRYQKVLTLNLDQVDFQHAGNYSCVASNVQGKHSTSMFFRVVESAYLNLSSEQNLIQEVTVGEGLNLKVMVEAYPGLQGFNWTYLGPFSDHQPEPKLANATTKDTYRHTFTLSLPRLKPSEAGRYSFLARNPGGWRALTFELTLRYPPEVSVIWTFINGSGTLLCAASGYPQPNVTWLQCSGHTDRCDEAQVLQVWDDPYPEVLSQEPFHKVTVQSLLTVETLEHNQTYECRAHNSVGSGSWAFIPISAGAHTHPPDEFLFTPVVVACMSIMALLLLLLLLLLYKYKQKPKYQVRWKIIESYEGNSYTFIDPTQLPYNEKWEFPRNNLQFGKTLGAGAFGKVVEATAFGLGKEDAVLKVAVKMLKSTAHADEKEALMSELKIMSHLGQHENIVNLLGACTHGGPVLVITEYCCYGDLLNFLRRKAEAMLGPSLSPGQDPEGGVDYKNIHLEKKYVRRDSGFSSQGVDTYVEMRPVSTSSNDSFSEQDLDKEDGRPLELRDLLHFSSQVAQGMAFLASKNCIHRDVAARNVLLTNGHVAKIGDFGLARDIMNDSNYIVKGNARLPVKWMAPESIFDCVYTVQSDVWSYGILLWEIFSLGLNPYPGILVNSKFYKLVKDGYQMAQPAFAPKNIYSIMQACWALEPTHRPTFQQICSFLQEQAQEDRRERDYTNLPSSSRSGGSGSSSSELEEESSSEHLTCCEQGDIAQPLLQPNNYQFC
Chain of Serine/threonine-protein kinase PLK1 (Homo sapiens) (P53350 whole entry): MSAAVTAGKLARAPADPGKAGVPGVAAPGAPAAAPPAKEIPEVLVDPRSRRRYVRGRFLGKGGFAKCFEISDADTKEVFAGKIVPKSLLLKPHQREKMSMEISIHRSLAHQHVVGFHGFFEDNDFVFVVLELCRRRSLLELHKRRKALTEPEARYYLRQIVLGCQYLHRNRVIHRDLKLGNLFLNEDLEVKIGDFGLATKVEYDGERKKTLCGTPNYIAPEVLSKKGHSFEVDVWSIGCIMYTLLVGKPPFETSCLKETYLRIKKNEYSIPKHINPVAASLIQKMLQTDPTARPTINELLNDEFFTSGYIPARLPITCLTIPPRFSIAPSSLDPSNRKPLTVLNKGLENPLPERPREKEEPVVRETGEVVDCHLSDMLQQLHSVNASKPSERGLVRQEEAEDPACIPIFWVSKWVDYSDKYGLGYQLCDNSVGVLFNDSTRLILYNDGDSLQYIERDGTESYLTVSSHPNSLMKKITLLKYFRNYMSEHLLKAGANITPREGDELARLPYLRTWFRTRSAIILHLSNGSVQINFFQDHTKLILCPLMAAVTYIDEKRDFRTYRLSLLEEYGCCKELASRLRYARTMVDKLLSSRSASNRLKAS
Chain of Serine/threonine-protein kinase Nek6 (Homo sapiens) (Q9HC98 whole entry): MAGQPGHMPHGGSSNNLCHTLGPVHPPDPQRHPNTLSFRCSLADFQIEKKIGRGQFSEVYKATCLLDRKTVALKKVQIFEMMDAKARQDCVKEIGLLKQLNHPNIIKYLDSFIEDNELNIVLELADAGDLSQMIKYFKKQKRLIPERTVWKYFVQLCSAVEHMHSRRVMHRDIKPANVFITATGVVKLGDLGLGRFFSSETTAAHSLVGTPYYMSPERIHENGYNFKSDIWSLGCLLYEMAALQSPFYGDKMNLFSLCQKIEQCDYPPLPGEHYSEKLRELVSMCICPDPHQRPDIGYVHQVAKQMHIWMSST
Chain of Vascular endothelial growth factor receptor 3 (Homo sapiens) (P35916 whole entry): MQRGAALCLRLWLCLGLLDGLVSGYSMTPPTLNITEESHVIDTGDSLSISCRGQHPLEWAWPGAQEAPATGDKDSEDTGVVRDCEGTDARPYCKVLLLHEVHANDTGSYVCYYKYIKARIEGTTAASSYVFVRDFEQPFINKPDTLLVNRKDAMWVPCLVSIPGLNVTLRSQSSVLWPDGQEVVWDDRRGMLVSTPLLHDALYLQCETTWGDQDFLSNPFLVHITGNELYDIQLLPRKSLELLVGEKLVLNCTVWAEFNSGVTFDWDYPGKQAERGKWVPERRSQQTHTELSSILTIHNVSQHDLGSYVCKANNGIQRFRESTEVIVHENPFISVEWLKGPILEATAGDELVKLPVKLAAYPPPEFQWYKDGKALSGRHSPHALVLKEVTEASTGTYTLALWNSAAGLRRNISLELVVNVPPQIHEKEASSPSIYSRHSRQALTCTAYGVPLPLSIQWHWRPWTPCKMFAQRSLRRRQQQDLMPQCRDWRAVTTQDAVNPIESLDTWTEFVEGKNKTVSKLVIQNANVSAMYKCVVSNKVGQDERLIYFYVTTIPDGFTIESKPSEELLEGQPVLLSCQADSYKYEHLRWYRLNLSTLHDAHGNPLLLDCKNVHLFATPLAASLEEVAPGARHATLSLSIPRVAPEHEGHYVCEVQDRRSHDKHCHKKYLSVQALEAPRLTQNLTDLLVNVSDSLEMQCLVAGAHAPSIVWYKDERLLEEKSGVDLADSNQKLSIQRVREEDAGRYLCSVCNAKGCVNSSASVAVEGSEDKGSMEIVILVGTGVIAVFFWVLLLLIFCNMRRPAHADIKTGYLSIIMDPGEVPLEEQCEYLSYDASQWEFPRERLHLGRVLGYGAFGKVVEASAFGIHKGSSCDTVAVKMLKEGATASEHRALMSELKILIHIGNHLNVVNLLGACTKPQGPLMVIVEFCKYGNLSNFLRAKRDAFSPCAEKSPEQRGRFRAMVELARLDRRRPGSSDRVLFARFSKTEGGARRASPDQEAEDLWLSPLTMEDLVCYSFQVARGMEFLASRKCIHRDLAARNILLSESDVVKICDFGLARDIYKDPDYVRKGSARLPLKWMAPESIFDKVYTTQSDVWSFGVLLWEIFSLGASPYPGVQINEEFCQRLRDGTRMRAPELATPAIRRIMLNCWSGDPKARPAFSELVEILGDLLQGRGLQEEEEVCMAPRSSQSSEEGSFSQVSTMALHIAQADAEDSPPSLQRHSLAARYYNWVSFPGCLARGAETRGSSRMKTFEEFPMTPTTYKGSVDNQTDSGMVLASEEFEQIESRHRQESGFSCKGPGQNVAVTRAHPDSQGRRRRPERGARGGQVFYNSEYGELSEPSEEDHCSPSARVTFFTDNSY

Structure (SMILES)	inhibition [1]	inhibition [2]	inhibition [3]	inhibition [4]	inhibition [5]	inhibition [6]	inhibition [7]	inhibition [8]	inhibition [9]	inhibition [10]	inhibition [11]	inhibition [12]	inhibition [13]	inhibition [14]	inhibition [15]	inhibition [16]	inhibition [17]	inhibition [18]	inhibition [19]	inhibition [20]
CCn1c(-c2nonc2N)nc2c(C#CC(C)(C)O)ncc(OC3CCNCC3)c21	95.8%	2.28%	2.37%	3.31%	2.51%	-0.18%	1.86%	-3.88%	5.15%	2.14%	5.22%	2.8%	5%	5.34%	0.12%	8.92%	26.6%	1.2%	2.92%	1.53%
CN1CCC(n2cnc(-c3ccc(F)cc3)c2-c2ccnc(Nc3ccccc3)n2)CC1	6.75%	1.95%	2.29%	2.54%	3.52%	4.42%	3.58%	2.94%	2.65%	5.58%	10.1%	6.81%	2.65%	9.56%	2.38%	0.02%	1.32%	-1.19%	4.11%	0.05%
